ChEMBL document CHEMBL3988442, “University of Dundee, Small-Polar-MMV Screening Library” (2021)

molecular target: AMP-activated protein kinase, AMPK (Homo sapiens) (UniProt P54646+O43741+P54619+Q9UGJ0+Q9Y478+Q13131+Q9UGI9); assay: AMP-dependent Kinase enzyme assay. An in vitro enzyme assay that detects ADP turnover that is directly proportional to AMPK activity. This uses naive AMPK that is activated during the assay with MK-8722; format: functional; set-up: scale not given: direction of the effect not stated beside the values; settings: 30 µM

Structure (SMILES) | Percent Effect
CC(C(=O)Nc1cccc(F)c1)N(C)CCN1CCOCC1 (stereo not given) | 0.543%
Oc1cc(C2CCCCN2Cc2cccs2)nc(-c2ccncc2)n1 (stereo not given) | 1.11%
COc1ccc2c(c1)CCCC2CC(=O)O (stereo not given) | -8.39%
Cc1ccc(N2CCC(CCN3CCCC3=O)CC2)nn1 | -7.57%
O=C(COc1ccc(Cl)cc1)NCc1nncn1C1CC1 | -8.68%
CCOCC1(CNCc2cc(O)c3cc(C)ccc3n2)CC1 | -2.54%
COC(=O)N1CCCCC1C(=O)N1CCC(c2ccncc2)CC1 (stereo not given) | 1.07%
Cc1ccc(C2(O)CCN(C(=O)CCn3ccc(=O)[nH]c3=O)CC2)nc1 | 1.66%
CC1COCCN1C(=O)Cc1cc(Cl)c2c(c1)OCCCO2 (stereo not given) | 7.18%
O=C(COc1ccc(-n2cccn2)nn1)N1CCCC1 | 3.54%
COC(=O)c1ccc(N2CCN(C(=O)CCCc3cn[nH]c3)CC2)cc1 | 6%
Cc1nn(C)c(C)c1-c1ccc(=O)n(C(C)C(=O)NC2CCCC2)n1 (stereo not given) | 9.03%
O=C(CN1CCOCC1)N(c1ccccc1)c1ccccc1 | 8.05%
CN(C)S(=O)(=O)c1ccc(=O)n(CC2CCCO2)c1 (stereo not given) | 20.4%
COc1cccc(NC(=O)CN(C(C)C)C2CC2)c1 | -0.663%
Cc1c(CN2CCCCC2)c(O)n(CCO)c(=O)c1C#N | -415%
CCc1ccc2nc(C)cc(C(=O)N[C@@H]3CNC[C@H]3O)c2c1 | 0.636%
O=C(C1CNCCN1C(=O)CCOc1ccccc1)N1CCCC1 (stereo not given) | 8.73%
CCc1ccc2nc(C)cc(C(=O)NC3CCCCNC3=O)c2c1 (stereo not given) | -6.44%
Cc1nn(CC(=O)NCC2(C(N)=O)CCOCC2)c(C)c1Cl | 2.14%
